Reference: PubChem BioAssay (NCATS)
Records with an inconclusive call do not appear. Where a call stands in place of a potency, no number is given. A number with no mark means an inactive call. The source made the active and inactive calls. Calls follow the shape of the dose curve; as a rule, active = well fitted curve in the direction sought with a large enough effect; inconclusive = small, poorly fitted or top-dose-only effect, or another doubt; inactive = no such curve, though single readings can be large; an effect the other way counts as inactive or inconclusive.

Tests used:
[1] = target: Rap guanine nucleotide exchange factor 3 (Homo sapiens) (UniProt O95398); assay: Confirmatory qHTS for antagonist of cAMP-regulated guanine nucleotide exchange factor 3 (EPAC1) (AID 1645880); settings: EPAC1 Rap1B-BODIPY-GDP exchange, fluorescence; activity, negative = inhibition: at 115 µM (top of the series); also: nearly all actives have a fitted effect of over 55% in size; also: potency is read from the fitted curve at half-maximal effect
Sequence of Rap guanine nucleotide exchange factor 3 (Homo sapiens) (O95398 whole entry, looked up): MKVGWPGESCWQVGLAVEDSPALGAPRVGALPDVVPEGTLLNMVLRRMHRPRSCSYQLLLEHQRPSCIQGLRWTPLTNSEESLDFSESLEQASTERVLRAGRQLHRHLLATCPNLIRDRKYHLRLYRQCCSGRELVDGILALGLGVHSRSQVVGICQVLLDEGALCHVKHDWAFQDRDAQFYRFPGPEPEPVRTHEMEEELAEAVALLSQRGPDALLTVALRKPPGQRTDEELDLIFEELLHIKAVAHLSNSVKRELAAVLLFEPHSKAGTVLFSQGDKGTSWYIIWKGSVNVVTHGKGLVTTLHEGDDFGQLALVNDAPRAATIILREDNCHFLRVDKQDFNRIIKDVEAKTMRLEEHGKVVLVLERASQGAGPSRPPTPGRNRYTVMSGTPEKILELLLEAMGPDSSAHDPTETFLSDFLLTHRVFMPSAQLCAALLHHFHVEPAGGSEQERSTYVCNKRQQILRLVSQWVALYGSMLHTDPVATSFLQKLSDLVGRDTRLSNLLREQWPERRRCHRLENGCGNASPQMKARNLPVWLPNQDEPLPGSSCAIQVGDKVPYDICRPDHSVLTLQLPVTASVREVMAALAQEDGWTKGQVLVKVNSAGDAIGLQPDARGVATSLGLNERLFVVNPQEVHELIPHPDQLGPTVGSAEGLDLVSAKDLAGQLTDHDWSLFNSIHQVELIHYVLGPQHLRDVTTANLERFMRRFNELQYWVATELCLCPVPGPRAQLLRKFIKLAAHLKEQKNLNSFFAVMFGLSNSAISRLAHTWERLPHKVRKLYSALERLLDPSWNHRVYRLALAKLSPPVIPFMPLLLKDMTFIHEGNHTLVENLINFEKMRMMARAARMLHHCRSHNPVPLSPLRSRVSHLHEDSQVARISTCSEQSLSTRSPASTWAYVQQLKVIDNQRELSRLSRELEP
Method in brief: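 Nucleotide exchange uses 100 nM EPAC1, 250 nM RAP1B-BODIPY-GDP and 50 uM GDP, with compounds in a concentration-titration series. After 5 min at room temperature, fluorescence (480 nm ex/540 nm em) is read every 5 min for 30 min. Data are normalized to control ATA and DMSO.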

[2] = target: Rap guanine nucleotide exchange factor 3 (Homo sapiens) (UniProt O95398); assay: Confirmatory qHTS for agonist of cAMP-regulated guanine nucleotide exchange factor 3 (EPAC1) (AID 1645881); also: nearly all actives have a fitted effect of over 75% in size; also: potency is read from the fitted curve at half-maximal effect;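 as to activation: EPAC1 catalysed release of BODIPY-GDP from Rap1B seen as fluorescence loss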
[3] = target: Rap guanine nucleotide exchange factor 4 (Homo sapiens) (UniProt Q8WZA2); assay: Confirmatory qHTS for agonist of cAMP-regulated guanine nucleotide exchange factor 4 (EPAC2) (AID 1645884);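 also: nucleotide exchange releases bodipy-GDP from Rap1 and this lowers its fluorescence; nearly all actives have a fitted effect of over 65% in size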; also: potency is read from the fitted curve at half-maximal effect
Sequence of Rap guanine nucleotide exchange factor 4 (Homo sapiens) (Q8WZA2 whole entry, looked up): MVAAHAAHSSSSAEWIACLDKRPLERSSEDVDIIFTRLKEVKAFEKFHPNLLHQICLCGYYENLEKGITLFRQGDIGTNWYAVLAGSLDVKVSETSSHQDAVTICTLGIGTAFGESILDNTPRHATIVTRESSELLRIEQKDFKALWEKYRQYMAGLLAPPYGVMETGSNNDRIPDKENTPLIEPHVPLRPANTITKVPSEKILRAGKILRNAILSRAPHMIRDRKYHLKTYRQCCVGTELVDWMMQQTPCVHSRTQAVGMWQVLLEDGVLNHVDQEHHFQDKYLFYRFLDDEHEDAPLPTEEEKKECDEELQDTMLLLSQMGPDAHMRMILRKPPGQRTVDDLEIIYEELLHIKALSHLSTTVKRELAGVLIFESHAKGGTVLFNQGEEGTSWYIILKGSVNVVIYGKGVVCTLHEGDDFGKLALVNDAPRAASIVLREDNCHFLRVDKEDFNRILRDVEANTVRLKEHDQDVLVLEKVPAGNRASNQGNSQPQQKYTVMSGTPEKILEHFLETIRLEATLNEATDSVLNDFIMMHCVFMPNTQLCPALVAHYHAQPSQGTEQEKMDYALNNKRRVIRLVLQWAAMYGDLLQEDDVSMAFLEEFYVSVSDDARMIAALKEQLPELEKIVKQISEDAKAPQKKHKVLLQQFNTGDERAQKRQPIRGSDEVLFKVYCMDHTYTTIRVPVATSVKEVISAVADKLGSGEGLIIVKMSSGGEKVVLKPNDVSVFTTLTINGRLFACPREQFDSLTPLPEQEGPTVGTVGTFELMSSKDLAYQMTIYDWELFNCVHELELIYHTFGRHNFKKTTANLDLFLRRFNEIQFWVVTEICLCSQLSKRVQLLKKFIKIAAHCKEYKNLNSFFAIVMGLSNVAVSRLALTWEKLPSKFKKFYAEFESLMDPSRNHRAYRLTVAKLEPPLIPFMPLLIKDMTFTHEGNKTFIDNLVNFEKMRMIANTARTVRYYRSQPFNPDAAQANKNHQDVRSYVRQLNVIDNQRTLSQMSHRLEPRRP

[4] = target: Rap guanine nucleotide exchange factor 3 (Homo sapiens) (UniProt O95398); assay: Counterscreen qHTS for antagonist of cAMP-regulated guanine nucleotide exchange factor 3 (EPAC1) (AID 1645888);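 also: fluorescence loss as bound BODIPY-GDP is released from Rap1B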
Method in brief: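 Measured: fluorescence of BODIPY-GDP bound to Rap1B, which falls as exchange proceeds. Conditions include 50 uM competing GDP, 5 and 30 min reads, and a later cAMP challenge for antagonist detection.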

**Q.** What does the source list for `CCOc1ccc(-n2c(SCC(=O)Nc3ccc(F)cc3)nc3c([nH]c4ccccc43)c2=O)cc1`?
**A.** Potency [1]: inactive; Potency [2]: inactive; Potency [3]: inactive; Potency [4]: inactive

**Q.** Which results are given for `CCOC(=O)c1c(NC(=O)CSc2nc3ccc(C)cc3[nH]2)sc2c1CC(C)(C)NC2(C)C`?
**A.** Potency [1]: inactive; Potency [2]: inactive; Potency [3]: inactive; Potency [4]: inactive

**Q.** What does the source list for `Cc1ccc(S(=O)(=O)Nc2ccccc2C(=O)Nc2nc(-c3ccc(F)cc3)cs2)cc1`?
**A.** Potency [1]: 42.6 µM (active); Potency [2]: inactive; Potency [3]: inactive; Potency [4]: inactive

**Q.** Which results are given for `COC(=O)/C(=C/Nc1ccc(O)cc1)[N+](=O)[O-]`?
**A.** Potency [1]: inactive; Potency [2]: inactive; Potency [3]: inactive; Potency [4]: inactive

**Q.** `Cc1cc(C)c2nc(N3C(=O)C(O)=C(C(=O)c4ccco4)C3c3ccc(O)cc3)sc2c1` (stereo not given) was tested. Which Potency [1] did it give?
**A.** 37.9 µM (active)

**Q.** And the Potency [2]?
**A.** inactive

**Q.** What about the Potency [3] of the same molecule?
**A.** inactive

**Q.** And the Potency [4]?
**A.** inactive

**Q.** For `O=C(Nc1cccc(Cl)c1N1CCOCC1)c1cccs1`, which Potency [1] is on record?
**A.** inactive

**Q.** What about the Potency [2] of the same molecule?
**A.** inactive

**Q.** And the Potency [3]?
**A.** inactive

**Q.** And the Potency [4]?
**A.** inactive

**Q.** For `O=C(Nc1sc2c(c1C(=O)O)CCC2)c1ccccc1F`, which Potency [1] is on record?
**A.** inactive

**Q.** And the Potency [2]?
**A.** inactive

**Q.** What about the Potency [3] of the same molecule?
**A.** inactive

**Q.** And the Potency [4]?
**A.** inactive

**Q.** `CC(=O)c1ccc(N2CCN(C(=O)c3cc(-c4cccnc4)nc4ccc(Br)cc34)CC2)cc1` was tested. Which Potency [1] did it give?
**A.** inactive

**Q.** What about the Potency [2] of the same molecule?
**A.** inactive

**Q.** What about the Potency [3] of the same molecule?
**A.** inactive

**Q.** What about the Potency [4] of the same molecule?
**A.** inactive

**Q.** Which Potency [1] does the source give for `C[C@@H]1CC=C[C@H]2[C@H]1C(=O)N(Cc1ccccc1)[C@H]2c1ccc(-c2ccoc2)cc1F` here?
**A.** inactive

**Q.** And the Potency [2]?
**A.** inactive

**Q.** And the Potency [3]?
**A.** inactive

**Q.** And the Potency [4]?
**A.** inactive

**Q.** What does the source list for `CN(Cc1ccnc2ccccc12)C(=O)C1CCC(=O)N(Cc2ccccc2F)C1` (stereo not given)?
**A.** Potency [1]: inactive; Potency [2]: inactive; Potency [3]: inactive; Potency [4]: inactive

**Q.** What does the source list for `COC(=O)C1=CN(Cc2cccs2)C=C(C(=O)OC)C1c1cccc(O)c1`?
**A.** Potency [1]: inactive; Potency [2]: inactive; Potency [3]: inactive; Potency [4]: inactive

**Q.** Which results are given for `CCSc1nc(C)cc(C)c1S(=O)(=O)c1ccccc1C`?
**A.** Potency [1]: inactive; Potency [2]: inactive; activation [3]: 3.71% [at 17.1 µM, percent relative to cAMP agonist control]; activity change, negative = inhibition [4]: 8% [at 30.8 µM]

**Q.** What does the source list for `CCn1c(O)c(/C=N/NC(=O)c2ccncc2)c(=O)n(CC)c1=S`?
**A.** Potency [1]: inactive; Potency [2]: 35.5 µM (active); Potency [3]: 25.1 µM (active); Potency [4]: inactive

**Q.** With `CC(C)=CCc1c(O)cc2oc3c(CC=C(C)C)c(O)c(O)c(CC=C(C)C)c3c(=O)c2c1O` as the molecule, how does the Potency [1] read?
**A.** 75.7 µM (active)

**Q.** And the Potency [2]?
**A.** inactive

**Q.** What about the Potency [3] of the same molecule?
**A.** inactive

**Q.** What about the Potency [4] of the same molecule?
**A.** inactive

**Q.** With `COc1ccc(/C=C2\N=C(SC)N(c3ccccc3OC)C2=O)cc1` as the molecule, how does the Potency [1] read?
**A.** inactive

**Q.** And the Potency [2]?
**A.** inactive

**Q.** And the activation [3]?
**A.** 7.24% [at 17.1 µM, percent relative to cAMP agonist control]

**Q.** What about the activity change, negative = inhibition [4] of the same molecule?
**A.** -8.08% [at 30.8 µM]

**Q.** What does the source list for `O=C1C(O)=CC(=C(c2ccccc2)c2ccccc2)c2ccccc21`?
**A.** Potency [1]: inactive; Potency [2]: inactive; Potency [3]: inactive; Potency [4]: inactive

**Q.** Which results are given for `COc1ccc(C(C(=O)NC(C)(C)C)n2c(=O)c(-c3cc4ccccc4[nH]3)nc3ccccc32)cc1` (stereo not given)?
**A.** Potency [1]: inactive; Potency [2]: inactive; Potency [3]: inactive; Potency [4]: inactive

**Q.** Which results are given for `Cc1nc2cc(-c3ccsc3-n3c(C)ccc3C)[nH]n2c(=O)c1Cl`?
**A.** Potency [1]: 37.9 µM (active); Potency [2]: inactive; Potency [3]: inactive; Potency [4]: inactive

**Q.** `COC(=O)c1nc2nc(C)cc(=O)n2[nH]1` was tested. Which Potency [1] did it give?
**A.** inactive

**Q.** And the Potency [2]?
**A.** inactive

**Q.** What about the Potency [3] of the same molecule?
**A.** inactive

**Q.** What about the Potency [4] of the same molecule?
**A.** inactive

**Q.** Which results are given for `COc1ccc2c(c1)C(CC(C)=O)N(c1ccc(-c3cccnc3)cc1)C(c1ccsc1)=C2` (stereo not given)?
**A.** Potency [1]: inactive; Potency [2]: inactive; Potency [3]: inactive; Potency [4]: inactive

**Q.** What does the source list for `COc1cc(/C=C2\C(=O)N(c3cccc(C(=O)O)c3)N=C2C)ccc1OCc1ccccc1`?
**A.** Potency [1]: 37.9 µM (active); Potency [2]: inactive; Potency [3]: inactive; Potency [4]: inactive

**Q.** How did the Potency [1] turn out when `O=C(CSc1nc2nn(-c3ccccc3)c(=O)c-2c2n1CCCCC2)c1ccc(O)c(O)c1` was run?
**A.** 2.39 µM (active)

**Q.** And the Potency [2]?
**A.** inactive

**Q.** What about the Potency [3] of the same molecule?
**A.** inactive

**Q.** And the Potency [4]?
**A.** inactive

**Q.** Which results are given for `O=C(CS(=O)(=O)c1ccccc1)c1cc2ccccc2oc1=O`?
**A.** Potency [1]: inactive; Potency [2]: inactive; activation [3]: 8.75% [at 17.1 µM, percent relative to cAMP agonist control]; activity change, negative = inhibition [4]: -20.4% [at 30.8 µM]

**Q.** What does the source list for `COc1ccc(NC(=O)c2cc(-c3ccco3)nc3ccccc23)cc1S(=O)(=O)N1CCOCC1`?
**A.** Potency [1]: 9.53 µM (active); Potency [2]: inactive; Potency [3]: inactive; Potency [4]: inactive

**Q.** How did the Potency [1] turn out when `CCSc1oc(-c2cccs2)nc1S(=O)(=O)c1ccccc1` was run?
**A.** inactive

**Q.** And the Potency [2]?
**A.** inactive

**Q.** What about the Potency [3] of the same molecule?
**A.** inactive

**Q.** What about the Potency [4] of the same molecule?
**A.** inactive

**Q.** For `Cc1cc(C)cc(NC(=O)CSc2nnc(-c3cc4occc4n3C)n2-c2ccccc2C)c1`, which Potency [1] is on record?
**A.** inactive

**Q.** What about the Potency [2] of the same molecule?
**A.** inactive

**Q.** What about the Potency [3] of the same molecule?
**A.** inactive

**Q.** What about the Potency [4] of the same molecule?
**A.** inactive

**Q.** Which Potency [1] does the source give for `CCOC(=O)CC1C(=O)NCCN1C(=O)c1cccc(C(F)(F)F)c1` (stereo not given) here?
**A.** inactive

**Q.** What about the Potency [2] of the same molecule?
**A.** inactive

**Q.** What about the Potency [3] of the same molecule?
**A.** inactive

**Q.** What about the Potency [4] of the same molecule?
**A.** inactive

**Q.** How did the Potency [1] turn out when `CC(C(=O)Nc1ccc(O)c(C(=O)O)c1)N1C(=O)/C(=C/c2cccs2)SC1=S` (stereo not given) was run?
**A.** 37.9 µM (active)

**Q.** And the Potency [2]?
**A.** inactive

**Q.** And the Potency [3]?
**A.** inactive

**Q.** And the Potency [4]?
**A.** inactive

**Q.** Which Potency [1] does the source give for `COc1ccc2cc(/C=C3\SC(=S)NC3=O)c(N3CCOCC3)nc2c1` here?
**A.** 20 µM (active)

**Q.** And the Potency [2]?
**A.** inactive

**Q.** What about the activation [3] of the same molecule?
**A.** 0.207% [at 17.1 µM, percent relative to cAMP agonist control]

**Q.** And the activity change, negative = inhibition [4]?
**A.** 3.21% [at 30.8 µM]

**Q.** With `CC(=O)CCc1oc2ccccc2c1-c1ccccc1` as the molecule, how does the Potency [1] read?
**A.** inactive

**Q.** And the Potency [2]?
**A.** inactive

**Q.** What about the activation [3] of the same molecule?
**A.** 6.69% [at 17.1 µM, percent relative to cAMP agonist control]

**Q.** And the activity change, negative = inhibition [4]?
**A.** -10.9% [at 30.8 µM]
